Potency and affinity values are given separately. Activity calls are given as the source filed them. Entries that show only a call come without a potency. The rule behind the calls is not given here.
Biological target: KSHV LANA C-terminal domain (residues 932-1162) binding to LBS DNA (UniProt O40947)
Assay: inhibitors of C-LANA binding to LBS DNA, dose response, biochemical, fluorescence polarization, cherry-picked samples (AID 504725)
Conditions: MBP-C-LANA / FAM-LBS DNA fluorescence polarization, percent change from plate compound-well median; series mostly up to 35 µM

| SMILES | outcome |
| --- | --- |
| Cc1ccc(NC(=O)CN(C)C(=O)c2nn(C)c(=O)c3ccccc23)cc1 | inactive |
| CCN(CC(=O)Nc1ccc(OC)cc1)C(=O)c1cc([N+](=O)[O-])ccc1N1CCOCC1 | inactive |
| CC(C)[C@H](NC(=O)c1ccccc1F)C(=O)NC1CCCCCCC1 | inactive |
| COc1ccccc1C(=O)NCC(=O)OCC(=O)N(CC(C)C)c1c(N)n(Cc2ccccc2)c(=O)[nH]c1=O | inactive |
| NNc1nc2sc3c(c2c(=O)n1C1CCCCC1)CCN(Cc1ccccc1)C3 | inactive |
| COc1ccc(/C=C/C(=O)NC(=S)Nc2ccc(S(N)(=O)=O)cc2)cc1 | inactive |
| C=CCn1c(C)cc(-c2csc(NC(=O)CCc3nc4ccccc4c(=O)[nH]3)n2)c1C | inactive |
| COC(=O)c1ccc(OCC(O)CN2CCC(C)CC2)cc1 (stereo not drawn) | inactive |
| Cc1noc(C)c1-c1nc(CSc2ccccc2)no1 | inactive |
| COc1ccc(-c2cc(C(=O)N(C)CCc3ccc(OC)c(OC)c3)c3ccccc3n2)cc1 | inactive |
| CCC(=O)Nc1cccc(C(=O)/C=C/c2ccccc2)c1 | inactive |
| CCc1noc(C)c1C(=O)NCCc1c[nH]c2ccccc12 | inactive |
| C=C1c2cccc(O)c2C(O)=C2C(=O)[C@]3(O)C(O)=C(C(N)=O)C(=O)[C@@H](N(C)C)[C@@H]3[C@@H](O)[C@H]12 | inactive |
| CC1CC(C)CN(C(=O)c2ccc3ncsc3c2)C1 (stereo not drawn) | inactive |
| COc1ccc(/C=N/NC(=O)c2ccc3nc[nH]c3c2)c(OC)c1 | inactive |
| O=C1c2ccccc2C(=O)C1c1ccccn1 | inactive |
| CCCN(CCC)C(=O)C1c2ccccc2Oc2ccccc21 | inactive |
| CC(C)c1ccc(CNc2ccc([N+](=O)[O-])cn2)cc1 | inactive |
| NC1=NC[C@@H](Cc2ccc(O)cc2)N1CCc1cc(C(F)(F)F)cc(C(F)(F)F)c1 | inactive |

| SMILES | outcome |
| --- | --- |
| COc1ccc(C(=O)OCC(=O)NC2CC2)cc1S(=O)(=O)Nc1ccc(C)cc1 | inactive |
| O=C(CN1CC[C@@]2(O)CCCC[C@H]2[C@@H]1c1ccc(F)cc1)NCc1ccco1 | inactive |
| CCN(Cc1ccccc1)S(=O)(=O)c1cc2[nH]c(=O)c(=O)[nH]c2cc1C | inactive |
| Cc1noc(C)c1CSCC(=O)Nc1nc2c(F)cc(F)cc2s1 | inactive |
| COc1cccc(/C=N/NC(=O)C(=O)NCc2cccnc2)c1O | inactive |
| CN(c1ccc(OCC(=O)OCC(=O)c2c(N)n(C)c(=O)n(C)c2=O)cc1)S(=O)(=O)c1ccc2ccccc2c1 | inactive |
| CC1CC(C)(C)NC(=S)N1CC(=O)N(C)Cc1ccccc1 (stereo not drawn) | inactive |
| CSC(=NS(=O)(=O)c1ccc(N)cc1)NS(=O)(=O)c1cccs1 | inactive |
| COc1[nH]c(/N=C/c2ccccc2)c(C#N)c1C#N | inactive |
| COc1ccc(-c2n[nH]c(=S)n2-c2ccc(C)cc2)cc1 | inactive |
| COc1ccc(/C=C/c2cc(C(F)(F)F)[nH]c(=O)n2)cc1OC | inactive |
| C=CCNC(=S)N1CCN(S(=O)(=O)c2ccc(C)cc2)CC1 | inactive |
| O=C(NCC1CCCO1)c1cccc(S(=O)(=O)N(Cc2ccccc2)c2ccccc2)c1 (stereo not drawn) | inactive |
| CC(=O)N/C(=C/c1ccc(OS(=O)(=O)c2ccc(C)cc2)cc1)C(=O)Nc1ccc(C(=O)O)cc1 | inactive |
| O=C(CSc1cccc2cccnc12)N/N=C/c1ccc(O)cc1 | inactive |
| CN(C)/C=N/c1nc2nccc(-c3ccc(Cl)cc3)n2n1 | inactive |
| CC(C)Cc1nc(SCC(=O)Nc2nnc(CC(C)C)s2)n[nH]1 | inactive |
| CCN(CCCNC(=O)Cn1cc2c(n1)CCCC2)c1cccc(C)c1 | inactive |
| COc1cccc(OCCCn2cc(/C=C3/C(=N)N4C=C(C)SC4=NC3=O)c3ccccc32)c1 | inactive |
